High-throughput results: PubChem BioAssay, Broad Institute
NOMO-1 viab: STK33 inhibitor candidate reducing NOMO-1 cell viability. NOMO-1 AML viability, CellTiter-Glo luminescence, 72 h. inhibition, % (concentration not given with the values). 37,000 compounds, 7.5% hits. AID 2330; in the data active = inhibition above about 80%
Shh pathway inh: blocks Sonic Hedgehog signaling | Shh-LIGHT2 Gli-luciferase reporter, 30 h | inhibition, % (concentration not given with the values) | 22,000 compounds, 2.1% hits;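 active = mean inhibition across valid replicates above about 65%, limit read from the data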;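 note: pathway switched on by Shh-conditioned medium diluted 1 in 25 in low serum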
MITF inh: inhibitors of MITF; inhibition, % (no concentration beside the values); TRPM1 promoter luciferase, luminescence, 24 h; 37,000 compounds, 0.28% hits; AID 2240; in the data active = inhibition above about 85%;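 note: human melanocyte line stably carrying TRPM1 promoter luciferase reporter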
Active calls of the source: *; . = no result shown. Most compounds without a hit are left out; they make up all but 8.1% or so of the library.

SMILES	NOMO-1 viab	Shh pathway inh	MITF inh
COc1ccc(CNCCCN2CCOCC2)cc1OC	32	.	-12
C[C@@H]1CN([C@H](C)CO)C(=O)Cc2cc(NC(=O)Nc3ccc(F)cc3)ccc2O[C@@H]1CN(C)S(=O)(=O)c1cn(C)cn1	20	-6	-3
COc1ccc(OC)c(NC(=O)CN2CCC(C(N)=O)(N3CCCCC3)CC2)c1	-1	.	-11
Cc1c(CNC(=S)Nc2cccc([N+](=O)[O-])c2)cnn1C	0	.	-53
C[C@@H]1CN([C@@H](C)CO)C(=O)c2cc(NC(=O)Nc3ccc(C(F)(F)F)cc3)ccc2O[C@H]1CN(C)Cc1ccc(Oc2ccccc2)cc1	118*	23	60
CCc1cc(OCCSc2nc(C)cc(=O)[nH]2)ccc1Cl	23	.	-22
C[C@H](CO)N1C[C@H](C)[C@H](CN(C)S(=O)(=O)c2ccc(Cl)cc2)Oc2ccc(NC(=O)NC3CCCCC3)cc2CC1=O	119*	-10	26
C[C@@H]1CN([C@H](C)CO)C(=O)Cc2cc(NC(=O)C3CCCCC3)ccc2O[C@@H]1CN(C)S(=O)(=O)c1ccc(F)cc1	-4	.	7
C[C@H]1CN([C@@H](C)CO)C(=O)c2cc(NS(=O)(=O)c3ccc(F)cc3)ccc2O[C@@H]1CN(C)Cc1ccc2c(c1)OCO2	16	.	-12
Cc1noc(C)c1S(=O)(=O)Nc1cccc2c1O[C@@H](CN(C)C(=O)NC1CCCCC1)[C@@H](C)CN([C@@H](C)CO)C2=O	-2	4	-1
C[C@@H]1CN([C@@H](C)CO)C(=O)c2cc(NC(=O)Nc3ccc(C(F)(F)F)cc3)ccc2O[C@H]1CN(C)Cc1ccc2c(c1)OCO2	59	.	-3
C[C@@H]1CN([C@@H](C)CO)C(=O)c2cc(NC(=O)Nc3ccccc3)ccc2O[C@@H]1CN(C)Cc1ccc(C(=O)Nc2ccccc2N)cc1	111*	.	28
C[C@@H]1CCCCO[C@H](CN(C)C(=O)Cc2ccccc2)[C@@H](C)CN([C@H](C)CO)C(=O)c2cc(NC(=O)c3ccccc3)ccc2O1	30	-38	9
O=C(Cn1cnc2ccccc2c1=O)Nc1ccc(Cl)c(Cl)c1	33	.	-8
N#CSCC(=O)C12CC3CC(CC(C3)C1)C2	113*	.	47
CCCc1cc(=O)[nH]c(SCC(=O)Nc2cccc(F)c2)n1	-1	.	6
Clc1ccc(OCCCCSc2ncccn2)cc1	-3	.	-77
Cc1n[nH]c(C)c1C(=O)CC1(O)C(=O)N(Cc2ccccc2)c2ccccc21 (centres undefined)	5	.	12
Cc1ccc(S(=O)(=O)Nc2ccc3c(c2)C(=O)N([C@H](C)CO)C[C@H](C)[C@@H](CN(C)Cc2ccccc2)OCCCC[C@@H](C)O3)cc1	30	68*	-11
C[C@@H]1CN([C@@H](C)CO)C(=O)c2cccc(NC(=O)Nc3ccc4c(c3)OCO4)c2O[C@H]1CN(C)Cc1ccc(C(=O)Nc2ccccc2N)cc1	126*	.	4
COc1ccc(-c2nnc(SCC(=O)Nc3ccc4cn[nH]c4c3)n2-c2ccc(Cl)cc2)cc1	5	.	23
Cc1nn(Cc2cccc(C(=O)Nc3ccccc3F)c2)c(C)c1Cl	-2	.	-45
Cc1c(NC(=O)CSc2nc3cc(C(=O)N4CCCC4)ccc3s2)c(=O)n(-c2ccccc2)n1C	-16	.	17
COc1ccc(CN(C)C[C@@H]2Oc3ccc(NS(=O)(=O)c4ccccc4)cc3CC(=O)N([C@H](C)CO)C[C@@H]2C)cc1	6	.	-6
C[C@@H]1CN([C@H](C)CO)C(=O)c2cccc(NC(=O)c3ccc(-c4nccs4)cc3)c2O[C@H]1CN(C)Cc1ccccc1	73	19	48
Cc1ccc(S(=O)(=O)N(C)C[C@@H]2Oc3ccc(NC(=O)Nc4ccc5c(c4)OCO5)cc3CC(=O)N([C@H](C)CO)C[C@H]2C)cc1	-4	-21	2
CCOC(=O)CSc1nc(N)c2c3c(sc2n1)COC(C)(C)C3	105*	.	-20
CCCC[C@@H](C)/C=C(C)/C=C(\C)C(=O)NC1=C[C@@](O)(/C=C/C=C/C=C/C(=O)NC2C(=O)CCC2=O)[C@@H]2O[C@@H]2C1=O	142*	51	-12
CC(C)NC(=O)Nc1cccc2c1O[C@@H](CN(C)S(=O)(=O)c1ccc(Cl)cc1)[C@@H](C)CN([C@@H](C)CO)C2=O	9	96*	16
O=C(NCc1ccco1)c1cccc(NC(=O)c2ccc(Br)cc2)c1	20	.	-23
